Experimental data as given in PubChem BioAssay (EPA / NIEHS).
“And” between values parts separate entries of the source, which are not always exact repeats. Identical values can stand only once. Records with an inconclusive call do not appear. Some compounds were tested as several samples or in several runs, with calls that do not always agree. The source made the active and inactive calls. How the source made its calls, unless noted: active means hit-call score of the fitted dose curve at least 0.9, where 1 is the maximum; inconclusive means response in the unintended direction; inactive means score below 0.9.

What was measured:
[1] = tested on: Sodium/Iodide Symporter (NIS), SLC5A5 (gene 6528); test: CPHEA_Stoker_NIS_Inhibition_RAIU: CPHEA's Radioactive Iodide Uptake (RAIU) Assay for Sodium/Iodide Symporter (NIS) Inhibition, Stoker and Laws Labs (AID 2283841)
Procedure, shortened: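 HEK293T cells stably expressing human NIS (hNIS-HEK293T-EPA) were exposed to test chemicals at 0.001–100uM (0.5% final DMSO) with 125I at a final 329pM in HBSS/10mM HEPES pH 7.4. After 2 hours at room temperature and ice-cold washes, intracellular 125I was counted as CPM and normalized to DMSO wells.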

[2] = CPHEA_Stoker_NIS_Cytotoxicity: Cytotoxicity Assessment for CPHEA's Radioactive Iodide Uptake (RAIU) Assay for Sodium/Iodide Symporter (NIS) Inhibition, Stoker and Laws Labs (AID 2283897);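 on AC50: active means loss of ATP signal versus DMSO meaning cytotoxicity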
Procedure, shortened: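 hNIS-HEK293T-EPA human kidney cells were exposed for 2 hours at room temperature to test chemicals (0.001–100uM, 0.5% final DMSO) in HEPES-buffered HBSS, pH 7.4. Viability was read as ATP content by luciferase bioluminescence, loss of signal versus DMSO.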

[3] = CEETOX_H295R_11DCORT_noMTC: CeeTox H295R High-throughput Steroidogenesis Assay for 11-Deoxycortisol (11DCORT), maximum tolerated concentration (MTC) filtered results only (AID 2283911; active means hit-call score of the fitted dose curve at least 0.9, where 1 is the maximum; inactive means score below 0.9); details: actives raise or lower the signal
Procedure, shortened: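 Readout is 11-deoxycortisol in culture medium by reverse-phase HPLC with MS/MS, after 48 h chemical treatment of forskolin-primed H295R cells. Values are relative to DMSO and unfiltered for cytotoxicity.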

[4] = CEETOX_H295R_OHPREG_noMTC: CeeTox H295R High-throughput Steroidogenesis Assay for OH-Pregnenolone (OHPREG), maximum tolerated concentration (MTC) filtered results only (AID 2283912; active means hit-call score of the fitted dose curve at least 0.9, where 1 is the maximum; inactive means score below 0.9); details: actives raise or lower the signal
Procedure, shortened: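 Steroidogenesis in H295R cells (OECD 456, modified): after 48 h forskolin priming and 48 h chemical treatment, secreted 17alpha-hydroxypregnenolone is measured by HPLC-MS/MS. Activity is fitted in both directions against DMSO; concentrations are not filtered by MTT-based MTC.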

[5] = CEETOX_H295R_OHPROG_noMTC: CeeTox H295R High-throughput Steroidogenesis Assay for OH-Progesterone (OHPROG), maximum tolerated concentration (MTC) filtered results only (AID 2283914; active means hit-call score of the fitted dose curve at least 0.9, where 1 is the maximum; inactive means score below 0.9); details: actives raise or lower the signal
Procedure, shortened: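 Forskolin 10 uM, 48 h prestim → test cmpd in DMSO (0.1% final), 48 h → medium MTBE extraction → LC-MS/MS quant of 17alpha-OH-progesterone. Bidirectional fit vs DMSO; no MTT-based MTC filtering.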

[6] = CEETOX_H295R_CORTISOL_noMTC: CeeTox H295R High-throughput Steroidogenesis Assay for Cortisol, maximum tolerated concentration (MTC) filtered results only (AID 2283916; active means hit-call score of the fitted dose curve at least 0.9, where 1 is the maximum; inactive means score below 0.9); details: actives raise or lower the signal
Procedure, shortened: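 Cortisol secretion measured by LC-MS/MS after 48 h chemical treatment (final 0.1% DMSO) of forskolin-primed (10 uM, 48 h) H295R cells; gain or loss fitted relative to DMSO, without maximum-tolerated-concentration filtering.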

[7] = CEETOX_H295R_CORTIC_noMTC: CeeTox H295R High-throughput Steroidogenesis Assay for Corticosterone (CORTIC), maximum tolerated concentration (MTC) filtered results only (AID 2283917; active means hit-call score of the fitted dose curve at least 0.9, where 1 is the maximum; inactive means score below 0.9); details: actives raise or lower the signal
Procedure, shortened: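 Following OECD 456 with minor changes, H295R cultures received 10 uM forskolin for 48 h, then test chemical at 0.1% DMSO for 48 h. Media steroids were extracted and measured by LC-MS/MS.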

[8] = CEETOX_H295R_DOC_noMTC: CeeTox H295R High-throughput Steroidogenesis Assay for DOC, maximum tolerated concentration (MTC) filtered results only (AID 2283918; active means hit-call score of the fitted dose curve at least 0.9, where 1 is the maximum; inactive means score below 0.9); details: actives raise or lower the signal
Procedure, shortened: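 11-Deoxycorticosterone secreted by human adrenal H295R cells quantified by HPLC-MS/MS after 48 h chemical exposure (0.1% DMSO), following 48 h 10 uM forskolin prestimulation. Concentrations not filtered by MTT-derived MTC; bidirectional fitting.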

[9] = molecular target: mouse Peroxisome Proliferator-activated Receptor gamma (PPARg), Pparg (gene 19016) (UniProt P37238); test: ATG_mPPARg_XSP2: Attagene TRANS-FACTORIAL Multi-Species (XSP2) HepG2 Assay for mouse Peroxisome Proliferator-activated Receptor gamma (PPARg) (AID 2283830);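 further: hits are gains in reporter mRNA above DMSO so AC50 marks activation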
Procedure, shortened: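 HepG2 cells transiently transfected with GAL4-UAS reporter units for chimeric NR-Gal4 proteins including mouse PPARg, exposed 24 h; medium contained 3 nM 6-alpha-fluorotestosterone and 1.5 nM norgestrel. Reporter mRNA quantified by RT-PCR, HpaI digestion and capillary electrophoresis, vs DMSO.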

[10] = molecular target: Nuclear receptor subfamily 1 group I member 2 (Mus musculus) (UniProt O54915); test: ATG_mPXR_XSP2: Attagene TRANS-FACTORIAL Multi-Species (XSP1) HepG2 Assay for mouse Pregnane X Receptor (PXR) (AID 2283831)
Procedure, shortened: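 Human liver HepG2 cells expressing exogenous receptor-GAL4 chimeras were exposed to test chemicals for 24 h. Induction of reporter mRNA was scored as gain of fluorescence signal over DMSO controls.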

[11] = molecular target: zebrafish Thyroid Hormone Receptor alpha (TRa), thraa (gene 30670) (UniProt Q98867); test: ATG_zfTRa_XSP2: Attagene TRANS-FACTORIAL Multi-Species (XSP1) HepG2 Assay for zebrafish Thyroid Hormone Receptor alpha (TRa) (AID 2283832);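 further: actives raise zebrafish TRa-Gal4 reporter transcript above DMSO baseline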
Procedure, shortened: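 Transient transfection of human HepG2 with GAL4-UAS reporter units, then 24 h chemical treatment. RNA isolated, reverse-transcribed, PCR-amplified, FAM-labelled, HpaI-digested and run on capillary electrophoresis. Gain-of-signal relative to DMSO.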

[12] = tested on: zebrafish Peroxisome Proliferator-activated Receptor gamma (PPARg), gene 557037; test: ATG_zfPPARg_XSP2: Attagene TRANS-FACTORIAL Multi-Species (XSP2) HepG2 Assay for zebrafish Peroxisome Proliferator-activated Receptor gamma (PPARg) (AID 2283833);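 further: reporter mRNA from a zebrafish PPARg GAL4 chimera measured by RT-PCR and capillary electrophoresis; actives increase reporter signal over DMSO so AC50 reflects activation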
Procedure, shortened: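 Cell-based transactivation of a chimeric zebrafish PPARg-GAL4 receptor was assessed in transiently transfected HepG2 cells after 24 h of treatment. Reporter mRNA induction, detected fluorescently after RT-PCR, was analysed in the positive direction against DMSO.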

[13] = tested on: turtle Thyroid Hormone Receptor, alpha (TRa), gene 101949057; test: ATG_trTRa_XSP2: Attagene TRANS-FACTORIAL Multi-Species (XSP1) HepG2 Assay for turtle Thyroid Hormone Receptor, alpha (TRa) (AID 2283834);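 further: hits raise reporter mRNA over the DMSO baseline so AC50 marks activators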
Procedure, shortened: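 Gain-of-signal reporter transcription measured in transiently transfected HepG2 at 24 h post-dose. Fluorescent RT-PCR products were resolved by capillary electrophoresis and compared with DMSO vehicle.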

[14] = ATG_M_61_XSP2: Attagene TRANS-FACTORIAL Multi-Species (XSP2) HepG2 Assay for M61 Transcription Factor (Internal Marker) (AID 2283835; active means hit-call score of the fitted dose curve at least 0.9, where 1 is the maximum; inactive means score below 0.9;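 further: reporter mRNA of an internal background marker read by RT-PCR and capillary electrophoresis; active means a rise in signal above the DMSO baseline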)
Procedure, shortened: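 First, HepG2 cells are transfected with reporter units under GAL4-UAS control. Next, chemicals are applied for 24 h. Then total RNA is reverse-transcribed, amplified, fluorescently labelled and sized by capillary electrophoresis, with gain of signal scored against DMSO.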

[15] = molecular target: zebrafish Thyroid Hormone Receptor beta (TRb), thrb (gene 30607) (UniProt Q9PVE4); test: ATG_zfTRb_XSP2: Attagene TRANS-FACTORIAL Multi-Species (XSP1) HepG2 Assay for zebrafish Thyroid Hormone Receptor beta (TRb) (AID 2283836)
Procedure, shortened: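 Human liver HepG2, transient MRTU transfection (NR-Gal4 chimeras, GAL4-UAS reporters); 24 h compound exposure; total RNA → oligo(dT) RT → PCR → 6-FAM label → HpaI cut → CE fluorescence. DMSO = negative control/baseline.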

[16] = ATG_XTT_Cytotoxicity_XSP2: Cytotoxicity Assessment in the Attagene TRANS-FACTORIAL Multi-Species (XSP2) HepG2 Assay (AID 2283837)
Procedure, shortened: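 HepG2 cells, transiently transfected with multiple reporter constructs, exposed to chemical for 24 h. Cell number assessed with XTT fluorescence read-out; loss of signal fitted relative to DMSO.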

[17] = molecular target: human Thyroid hormone Receptor alpha (TRa), THRA (gene 7067) (UniProt P10827); test: ATG_hTRa_XSP2: Attagene TRANS-FACTORIAL Multi-Species (XSP2) HepG2 Assay for human Thyroid hormone Receptor alpha (TRa) (AID 2283838)
Procedure, shortened: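 HepG2 cells were transiently transfected with GAL4-UAS reporter units for chimeric human TRa-Gal4 and dosed for 24 hours, with 3 nM 6-alpha-fluorotestosterone and 1.5 nM norgestrel present. Reporter mRNA was quantified by RT-PCR, FAM labelling and capillary electrophoresis, with gain of signal fitted versus DMSO.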

[18] = molecular target: frog Thyroid hormone Receptor alpha (TRa), thra-a (gene 397942) (UniProt P15204); test: ATG_frTRa_XSP2: Attagene TRANS-FACTORIAL Multi-Species (XSP2) HepG2 Assay for frog Thyroid hormone Receptor alpha (TRa) (AID 2283839)
Procedure, shortened: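 Frog thyroid receptor alpha was tested as an exogenous NR-Gal4 fusion in transiently transfected HepG2 cells. After 24 h chemical treatment, reporter mRNA induction was quantified by RT-PCR and capillary electrophoresis, with gain-of-signal analysed relative to DMSO.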

[19] = molecular target: human Thyroid hormone Receptor beta (TRb), THRB (gene 7068) (UniProt P10828); test: ATG_hTRb_XSP2: Attagene TRANS-FACTORIAL Multi-Species (XSP2) HepG2 Assay for human Thyroid hormone Receptor beta (TRb) (AID 2283840);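 further: actives raise reporter mRNA so potency reflects agonist-like gain of signal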
Procedure, shortened: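 In this cell-based multiplex, HepG2 liver cells carrying transfected GAL4-UAS reporter constructs are exposed to chemical for 24 hours, then reporter transcripts are measured by RT-PCR with capillary electrophoresis, scored as gain of signal against DMSO.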

[20] = CEETOX_H295R_ANDR_noMTC: CeeTox H295R High-throughput Steroidogenesis Assay for Androstenedione (ANDR), maximum tolerated concentration (MTC) filtered results only (AID 2283915; active means hit-call score of the fitted dose curve at least 0.9, where 1 is the maximum; inactive means score below 0.9); details: actives raise or lower the signal
Procedure, shortened: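 H295R cells, passage 10 or below, prestimulated 48 h with 10 uM forskolin, then exposed 48 h to chemical in 0.1% DMSO. Medium androstenedione extracted with MTBE, quantified by HPLC-MS/MS; concentrations not MTC-filtered; bidirectional fit versus DMSO.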

mouse Peroxisome Proliferator-activated Receptor gamma (PPARg), Pparg (gene 19016), sequence (P37238 whole entry, looked up, the tested form may be a part): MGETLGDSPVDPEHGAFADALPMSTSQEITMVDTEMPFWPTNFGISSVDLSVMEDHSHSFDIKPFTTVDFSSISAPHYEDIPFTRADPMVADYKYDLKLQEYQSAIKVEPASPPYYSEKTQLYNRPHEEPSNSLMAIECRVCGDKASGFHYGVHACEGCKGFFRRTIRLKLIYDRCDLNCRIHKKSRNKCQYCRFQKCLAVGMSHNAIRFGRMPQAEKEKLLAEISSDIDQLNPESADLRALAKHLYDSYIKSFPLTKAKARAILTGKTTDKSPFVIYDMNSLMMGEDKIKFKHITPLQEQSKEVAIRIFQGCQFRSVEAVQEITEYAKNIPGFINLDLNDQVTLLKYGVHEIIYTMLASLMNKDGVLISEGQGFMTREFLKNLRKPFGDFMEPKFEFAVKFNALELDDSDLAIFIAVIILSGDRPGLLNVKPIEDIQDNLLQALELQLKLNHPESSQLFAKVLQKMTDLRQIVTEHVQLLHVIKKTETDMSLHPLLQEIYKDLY
zebrafish Thyroid Hormone Receptor beta (TRb), thrb (gene 30607), sequence (Q9PVE4 whole entry, looked up, the tested form may be a part): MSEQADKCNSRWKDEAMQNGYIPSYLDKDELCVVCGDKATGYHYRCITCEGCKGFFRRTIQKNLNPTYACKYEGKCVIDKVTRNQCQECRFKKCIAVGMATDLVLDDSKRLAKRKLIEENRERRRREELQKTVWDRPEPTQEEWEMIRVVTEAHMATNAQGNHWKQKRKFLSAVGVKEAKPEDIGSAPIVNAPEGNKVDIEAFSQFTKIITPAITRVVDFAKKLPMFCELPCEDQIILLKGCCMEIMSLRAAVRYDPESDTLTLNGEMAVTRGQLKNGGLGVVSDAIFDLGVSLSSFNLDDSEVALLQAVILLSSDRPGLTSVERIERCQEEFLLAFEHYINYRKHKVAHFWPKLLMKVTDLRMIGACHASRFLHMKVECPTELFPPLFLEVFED
human Thyroid hormone Receptor alpha (TRa), THRA (gene 7067), sequence (P10827 whole entry, looked up, the tested form may be a part): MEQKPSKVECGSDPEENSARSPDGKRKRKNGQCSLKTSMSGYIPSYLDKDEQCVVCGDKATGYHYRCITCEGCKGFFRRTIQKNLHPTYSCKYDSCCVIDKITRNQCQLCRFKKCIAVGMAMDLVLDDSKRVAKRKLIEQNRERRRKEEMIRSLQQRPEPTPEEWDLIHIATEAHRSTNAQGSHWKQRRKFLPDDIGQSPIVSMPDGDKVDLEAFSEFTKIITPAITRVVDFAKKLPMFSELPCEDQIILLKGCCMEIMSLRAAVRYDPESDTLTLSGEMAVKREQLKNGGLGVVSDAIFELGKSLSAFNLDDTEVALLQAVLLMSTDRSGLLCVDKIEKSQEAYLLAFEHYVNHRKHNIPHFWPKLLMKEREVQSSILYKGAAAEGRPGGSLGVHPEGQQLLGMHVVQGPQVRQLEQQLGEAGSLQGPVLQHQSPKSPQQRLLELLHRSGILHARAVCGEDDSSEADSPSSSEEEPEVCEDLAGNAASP
Nuclear receptor subfamily 1 group I member 2 (Mus musculus), sequence (O54915 whole entry, looked up, the tested form may be a part): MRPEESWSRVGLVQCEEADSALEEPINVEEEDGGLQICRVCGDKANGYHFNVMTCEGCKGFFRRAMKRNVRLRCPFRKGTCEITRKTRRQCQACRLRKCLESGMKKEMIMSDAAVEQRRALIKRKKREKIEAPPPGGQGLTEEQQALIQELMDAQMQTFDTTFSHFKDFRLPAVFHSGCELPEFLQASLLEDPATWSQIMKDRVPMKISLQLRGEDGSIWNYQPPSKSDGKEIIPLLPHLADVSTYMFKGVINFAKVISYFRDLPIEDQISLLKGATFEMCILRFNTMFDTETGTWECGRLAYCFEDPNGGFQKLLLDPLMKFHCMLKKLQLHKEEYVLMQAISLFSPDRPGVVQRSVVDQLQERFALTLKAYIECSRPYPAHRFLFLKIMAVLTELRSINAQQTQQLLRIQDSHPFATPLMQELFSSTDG
frog Thyroid hormone Receptor alpha (TRa), thra-a (gene 397942), sequence (P15204 whole entry, looked up, the tested form may be a part): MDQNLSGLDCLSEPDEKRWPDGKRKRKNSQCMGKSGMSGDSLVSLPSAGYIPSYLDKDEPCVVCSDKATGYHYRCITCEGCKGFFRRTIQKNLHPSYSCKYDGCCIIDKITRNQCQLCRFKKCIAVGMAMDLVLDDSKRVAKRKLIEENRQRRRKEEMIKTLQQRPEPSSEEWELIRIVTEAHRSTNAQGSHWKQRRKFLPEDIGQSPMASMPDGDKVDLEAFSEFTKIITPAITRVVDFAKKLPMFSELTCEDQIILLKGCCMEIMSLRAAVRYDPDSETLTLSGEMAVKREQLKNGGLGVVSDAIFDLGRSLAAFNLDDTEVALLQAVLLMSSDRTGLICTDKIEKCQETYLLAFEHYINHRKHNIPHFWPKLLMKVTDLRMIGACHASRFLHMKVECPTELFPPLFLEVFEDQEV
zebrafish Thyroid Hormone Receptor alpha (TRa), thraa (gene 30670), sequence (Q98867 whole entry, looked up, the tested form may be a part): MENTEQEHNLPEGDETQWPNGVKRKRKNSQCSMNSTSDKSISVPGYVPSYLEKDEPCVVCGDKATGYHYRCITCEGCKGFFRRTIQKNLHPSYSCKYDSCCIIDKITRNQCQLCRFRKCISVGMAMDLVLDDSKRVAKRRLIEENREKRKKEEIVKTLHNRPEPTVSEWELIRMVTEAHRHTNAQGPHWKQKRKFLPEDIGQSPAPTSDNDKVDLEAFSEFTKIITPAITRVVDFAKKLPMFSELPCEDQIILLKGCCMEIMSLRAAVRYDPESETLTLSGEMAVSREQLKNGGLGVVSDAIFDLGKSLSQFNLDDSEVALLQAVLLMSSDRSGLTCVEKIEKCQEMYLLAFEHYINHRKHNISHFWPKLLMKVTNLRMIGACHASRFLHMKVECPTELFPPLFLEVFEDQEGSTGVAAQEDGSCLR
human Thyroid hormone Receptor beta (TRb), THRB (gene 7068), sequence (P10828 whole entry, looked up, the tested form may be a part): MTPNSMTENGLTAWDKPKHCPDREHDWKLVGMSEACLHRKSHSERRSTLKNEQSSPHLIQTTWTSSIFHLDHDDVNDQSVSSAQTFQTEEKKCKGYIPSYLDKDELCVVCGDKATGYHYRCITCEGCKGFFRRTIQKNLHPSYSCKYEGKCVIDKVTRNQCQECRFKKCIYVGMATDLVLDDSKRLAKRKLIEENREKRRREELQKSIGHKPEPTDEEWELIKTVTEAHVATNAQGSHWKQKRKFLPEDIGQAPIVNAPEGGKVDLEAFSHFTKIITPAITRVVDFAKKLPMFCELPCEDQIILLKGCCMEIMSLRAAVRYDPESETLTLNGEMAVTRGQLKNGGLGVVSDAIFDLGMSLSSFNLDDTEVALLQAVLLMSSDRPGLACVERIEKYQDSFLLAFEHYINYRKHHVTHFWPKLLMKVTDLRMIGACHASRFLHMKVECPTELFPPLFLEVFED

CC(C)c1ccc(O)c(C(C)C)c1
outcome [1]: inactive
outcome [2]: inactive
outcome [3]: inactive
outcome [4]: inactive
outcome [5]: inactive
outcome [6]: inactive
AC50 [7]: 31.2 µM (active)
outcome [8]: inactive

O=C(Nc1ccccc1)c1cc(Cl)ccc1O
AC50 [1]: 0.851 µM (active)
outcome [2]: inactive

C[N+](C)(C)CCCNS(=O)(=O)C(F)(F)C(F)(F)C(F)(F)C(F)(F)C(F)(F)C(F)(F)C(F)(F)C(F)(F)F
AC50 [1]: 7.09 µM (active)

CCCCCCCCCCCCCCCCCCOS(=O)(=O)O
outcome [1]: inactive
outcome [2]: inactive

CC(CCC(=O)O)(c1ccc(O)cc1)c1ccc(O)cc1
outcome [9]: inactive
AC50 [10]: 100 µM (active)
outcome [10]: inactive
outcome [11]: inactive
outcome [12]: inactive
outcome [13]: inactive
outcome [14]: inactive
outcome [15]: inactive
outcome [16]: inactive
outcome [17]: inactive
outcome [18]: inactive
outcome [19]: inactive

CN(C)c1ccc2nc3ccc(=[N+](C)C)cc-3sc2c1
outcome [1]: inactive
AC50 [2]: 50 µM (active)

COc1ccc(C(=O)/C(Br)=C\C(=O)O)cc1
AC50 [3]: 65.2 µM (active)
AC50 [4]: 14.2 µM (active)
AC50 [5]: 58.3 µM (active)
AC50 [20]: 39.2 µM (active)
AC50 [6]: 50 µM (active)
AC50 [7]: 57.8 µM (active)
AC50 [8]: 13.6 µM (active)

CCCCCCCCCC[N+](C)(CCCCCCCCCC)CCC[Si](OC)(OC)OC
outcome [1]: inactive
outcome [2]: inactive

O=C(Oc1ccccc1)c1ccccc1O
outcome [1]: inactive
outcome [2]: inactive

CCCCC1C(=O)N(c2ccccc2)N(c2ccccc2)C1=O
outcome [3]: inactive
outcome [4]: inactive
outcome [6]: inactive
outcome [7]: inactive
outcome [8]: inactive

CCCCC/C=C\C/C=C\CCCCCCCC(=O)O
outcome [1]: inactive
AC50 [2]: 80.1 µM (active)

O=C(OCCc1ccccc1)c1ccccc1
outcome [1]: inactive
outcome [2]: inactive

Oc1ccccc1Cc1ccccc1O
AC50 [9]: 58.3 µM (active) and 34.4 µM (active)
AC50 [10]: 26.3 µM (active)
outcome [10]: inactive
outcome [11]: inactive
outcome [12]: inactive
outcome [13]: inactive
outcome [14]: inactive
outcome [15]: inactive
outcome [16]: inactive
outcome [17]: inactive
outcome [18]: inactive
outcome [19]: inactive

COc1ccc(-c2coc3cc(O)cc(O)c3c2=O)cc1
outcome [9]: inactive
AC50 [10]: 2.51 µM (active)
outcome [10]: inactive
outcome [11]: inactive
outcome [12]: inactive
outcome [13]: inactive
outcome [14]: inactive
outcome [15]: inactive
outcome [16]: inactive
outcome [17]: inactive
outcome [18]: inactive
outcome [19]: inactive
AC50 [1]: 9.92 µM (active)
outcome [2]: inactive

CO[Si](C)(C)OC
outcome [1]: inactive
outcome [2]: inactive

C=C1C[C@H]2[C@@H]3C=C(C)C4=CC(=O)CC[C@]4(C)[C@H]3CC[C@]2(C)[C@@]1(OC(C)=O)C(C)=O
outcome [9]: inactive
AC50 [10]: 931 nM (active) and 619 nM (active)
outcome [11]: inactive
outcome [12]: inactive
outcome [13]: inactive
outcome [16]: inactive
outcome [17]: inactive
outcome [18]: inactive
outcome [19]: inactive
outcome [1]: inactive
outcome [2]: inactive
